These results are taken from PubChem BioAssay AID1510 (The Scripps Research Institute Molecular Screening Center, 2009).

Hit rate of the full screen: of about 220,000 compounds, about 570 (0.26%) were called active. Shown is part of a subset that was picked to be rich in actives. Values without a mark were called inactive. Cut-off read from the data, not from the text of the source: active = inhibition above about 29%; inactive = the rest.

This test deals with Sphingosine 1-phosphate receptor 4 (Homo sapiens) (UniProt O95977). Briefly: S1P4 receptor antagonists, primary screen, cell-based (AID 1510).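 Note: 0% = wells stimulated with agonist and 100% = vehicle wells without agonist.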 The note with it: S1P4-expressing cells, antagonist mode, reporter read-out; at 4.98 µM; active compounds read high.
Sequence of Sphingosine 1-phosphate receptor 4 (Homo sapiens) (O95977 whole entry, looked up): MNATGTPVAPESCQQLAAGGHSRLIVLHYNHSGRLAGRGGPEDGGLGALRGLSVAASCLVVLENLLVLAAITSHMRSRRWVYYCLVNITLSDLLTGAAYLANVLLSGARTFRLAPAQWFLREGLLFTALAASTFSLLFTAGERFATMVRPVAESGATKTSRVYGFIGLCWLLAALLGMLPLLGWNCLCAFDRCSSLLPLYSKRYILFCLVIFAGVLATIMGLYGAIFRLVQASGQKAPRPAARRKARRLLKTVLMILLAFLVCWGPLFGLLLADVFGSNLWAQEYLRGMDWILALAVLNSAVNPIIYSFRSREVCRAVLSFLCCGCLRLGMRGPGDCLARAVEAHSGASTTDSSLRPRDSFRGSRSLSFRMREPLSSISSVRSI
Turning to `FC(F)Oc1ccccc1NC(=S)Nc1cccc(Cl)c1Cl`, the inhibition was 5.26%.

For `O=C(C1CCN(S(=O)(=O)c2ccc(Br)s2)CC1)N1CCN(C2CCCCC2)CC1`, the inhibition was -2.03%.

Consider `CNS(=O)(=O)c1ccc(NC(=O)C2CC(=O)N(c3ccc(Cl)cc3)C2)cc1` (stereo not given), for which the inhibition is 12.8%.

For `O=C(O)C1CC=CCC1C(=O)Nc1ccccc1C(=O)N1CCN(c2ccccc2)CC1` (stereo not given), the inhibition was -6.52%.

Take `O=C(Cc1cccs1)N(CC1CCCO1)C1(C(=O)NC2CCCCC2)CCCCC1` (stereo not given): the inhibition was -13.5%.

For the compound `CC(C)NC(=S)N1CCN(S(C)(=O)=O)CC1`, the inhibition was -10.4%.

On to `CC(C)(C)c1ccc(/C=C2\Oc3c(ccc(O)c3CN3CCN(CCO)CC3)C2=O)cc1`, for which the inhibition is 12.8%.

As for `CN1C(=O)C(CC(=O)Nc2ccccc2)S/C1=N/c1nccs1` (stereo not given), the inhibition is -20.3%.

As to `COc1cc(C(=O)N2C(=O)c3cccc(N)c3C2=O)cc(OC)c1OC`, the inhibition was 6.71%.

As to `O=C1N(c2ccccc2)C(=Nc2ccccc2)SC12CC2`, the inhibition is 1.83%.

Turning to `C=C(C)CNC(=S)Nc1ccc(S(=O)(=O)Nc2cnc3ccccc3n2)cc1`, the inhibition is 2.29%.

As to `O=C1c2cccc3c([N+](=O)[O-])ccc(c23)C(=O)N1CC1CCCO1` (stereo not given), the inhibition was 77.4% (active).

Take `O=S(=O)(NCCc1ccc(F)cc1)c1cccc2cccnc12`: the inhibition is -18.1%.

Take `O=C(NCCCc1ccccc1)C1CCC(CNc2c(N3CCCCC3)c(=O)c2=O)CC1` (stereo not given): the inhibition is 0.07%.

With `CCOC(=O)Cc1csc(NC(=O)CSc2ccc(Br)cc2)n1`, the inhibition was -7.78%.

Turning to `CC1CC(C)CN(S(=O)(=O)c2cccc(C(=O)N3C(=O)c4cccc(N)c4C3=O)c2)C1` (stereo not given), the inhibition was 37.9% (active).

Turning to `Cc1ccc(CCC(=O)Nc2ncc(Cc3cc(Cl)ccc3Cl)s2)o1`, the inhibition is -6.95%.

For `O=C(Nc1nnc(C2COc3ccccc3O2)o1)c1ccc(F)cc1` (stereo not given), the inhibition was -4.96%.

As to `CC(=O)c1cc(C#N)c(N2CC(C)OC(C)C2)nc1C` (stereo not given), the inhibition is -33.6%.

For `O=c1c2cc(-c3ccccc3)sc2nc2n1N=C(c1cccs1)CS2`, the inhibition is -3.31%.

With `COc1ccc(C[C@H]2CN3C(=NC[C@H]3C)N2CCNC(=O)CCC2CCCCC2)cc1`, the inhibition was -5.06%.

Turning to `Cc1cc(C)nc(S/C=C/C(=O)c2ccccc2)n1`, the inhibition is 54.5% (active).

On to `CCNC(=O)COC(=O)CCNC(=O)c1cccc(C)c1`, for which the inhibition is -16.4%.

In the case of `Cc1cc(C)cc(Oc2nc3c(C)cccn3c(=O)c2/C=C(\C#N)C(=O)NC2CCS(=O)(=O)C2)c1` (stereo not given), the inhibition was -10.8%.

Regarding `CN(C)CCNC(=O)Cc1ccc([N+](=O)[O-])cc1`, the inhibition was -16%.

Take `O=C(Nc1nnc(CCN2CCCCC2)s1)c1cccc(Cl)c1`: the inhibition is 6.03%.

Take `C=CCOCCN(C)C1=NS(=O)(=O)c2ccccc21`: the inhibition was -5.99%.

As for `O=C(/C=C/c1ccc(Cl)cc1Cl)c1cccnc1`, the inhibition was 47.2% (active).

In the case of `CC(C)(C)NC(=O)C(=O)NCc1ccncc1`, the inhibition was -14.6%.

For `COc1ccc(Nc2cc(Cl)ccc2C(=O)O)cn1`, the inhibition is 0.55%.

As for `CCOC(=O)/C=C/C(=O)OCC(=O)NC(c1ccccc1)c1ccccc1`, the inhibition was 36.3% (active).

For the compound `Cc1ccc(OCCOCCOc2ccc(Br)cc2/C=N\NC(=O)c2ccncc2)cc1`, the inhibition is -17.4%.

Consider `Cc1cc(SCC(=O)c2ccccc2)nc(SCC(=O)c2ccccc2)n1`, for which the inhibition was -17.1%.

Consider `COCCCN(C(=S)Nc1c(C)cc(C)cc1C)C(C)c1ccncc1` (stereo not given), for which the inhibition is -9.1%.

For the compound `Cc1ccc(S(=O)(=O)Nc2nc3ccccc3s2)cc1[N+](=O)[O-]`, the inhibition was -9.6%.

As for `O=C(NNC(=S)NC(=O)c1cn(-c2ccccc2)nc1-c1ccccc1)c1ccncc1`, the inhibition is 13.1%.

With `O=C(CSc1cccc[n+]1[O-])NCCCc1ccccc1`, the inhibition was 14.6%.

Turning to `O=C(/C=C/Sc1ncn[nH]1)c1ccc(Cl)cc1`, the inhibition was 47.2% (active).

Take `CC1CC2=C(CC1/C=N/NC(N)=S)C(C)(C)CCC2` (stereo not given): the inhibition was 29.9% (active).

`COC(=O)C1=C(Nc2ccc(C)cc2)C=C(C)C(C(=O)OC)C1c1ccc(F)cc1` (stereo not given): the inhibition is -18%.

Regarding `COc1ccc(C)c(Cn2c(-c3nonc3N)nc3ccccc32)c1`, the inhibition was -20.7%.

Regarding `Cc1cc(Nc2cccc(C)c2C)n2ncnc2n1`, the inhibition was -10.4%.

As for `O=C(/C=C/c1cccc([N+](=O)[O-])c1)NCCSCc1ccco1`, the inhibition is -14.7%.

For `CCOc1ccc(S(=O)(=O)Nc2ccncc2)c(C)c1C`, the inhibition is 8.19%.

As to `O=C(Nc1nnc(SCc2ccccc2Cl)s1)c1cccc([N+](=O)[O-])c1`, the inhibition was -13.5%.

On to `Cc1ccc2cc(/C=N/Nc3ccc(C(=O)O)cc3)c(Cl)nc2c1`, for which the inhibition was 4.36%.

Regarding `O=C(O)/C=C/c1ccc2c(c1)OCCO2`, the inhibition was -7.83%.

With `COc1ccc(NC(=S)NCCNC(C)=O)cc1`, the inhibition was 4.01%.

As to `C[C@@H](NC(=O)OC(C)(C)C)c1nnc(S(=O)(=O)Cc2ccccc2)o1`, the inhibition is 64% (active).

Take `O=C(NCCOc1ccccc1Cl)C(=O)Nc1ccccc1`: the inhibition was -2.25%.

Turning to `CCC(C)(C)NC(=O)C(c1ccc(O)cc1)N(C(=O)Cn1nnc2ccccc21)c1ccc(NC(C)=O)cc1` (stereo not given), the inhibition is -9.34%.

Take `COc1ccc(N2CCC(CNC(=S)Nc3c(C)cccc3C)C2)cc1` (stereo not given): the inhibition was 4.09%.

Take `O=C(Nc1ccccc1)N1CCN(C2c3ccccc3-c3ccccc32)CC1`: the inhibition was -2.81%.

For the compound `Cn1c(CCC(=O)OCC(=O)NCc2ccccc2Cl)nc(=O)c2ccccc21`, the inhibition was -5.53%.

`COc1cc(NC(=O)CN(C)S(=O)(=O)c2ccc3nc(C)sc3c2)cc(OC)c1`: the inhibition is -2.8%.

Turning to `CCOc1ncccc1C(=O)N(CC)CC(=O)Nc1ccc(NC(C)=O)cc1`, the inhibition was -27.8%.

Consider `Cc1nn(-c2ccccc2)c(C)c1NC(=O)CCl`, for which the inhibition was -19.8%.

On to `FC(F)(F)c1cccc(-c2nc(COc3ccc(Cl)cc3Cl)no2)c1`, for which the inhibition is -7.31%.

Take `CCOC(=O)C(C(=O)OCC)C(C#N)c1ccccc1` (stereo not given): the inhibition is -19.7%.

`CN(C(=O)CSc1nnc(Nc2ccccc2)s1)C1CCS(=O)(=O)C1` (stereo not given): the inhibition is -10.1%.

For `COc1cc2c(cc1O)[C@H](Cc1ccc(Oc3cc(C[C@@H]4NCCc5cc(OC)c(O)cc54)ccc3O)cc1)NCC2`, the inhibition was -13.1%.

In the case of `C/C(=N\NC(=O)c1nc(C)cc(C)n1)c1ccccc1`, the inhibition is 4.33%.

Consider `O=C(Nc1ccccc1)OCc1cc(-c2ccc(Cl)cc2)on1`, for which the inhibition was -6.25%.

With `Cc1nc2nc(SCC(=O)c3ccccc3)[nH]c2cc1Br`, the inhibition is 6.48%.

With `CS(=O)(=O)N(CC(=O)N1CCN(c2ccc(F)cc2)CC1)C1CCCCC1`, the inhibition was -13.7%.

As to `O=C(Nc1ccccc1Cl)/C(Cl)=C(\Cl)S(=O)c1ccccc1` (stereo not given), the inhibition was 98.4% (active).

In the case of `CCn1nnnc1SCC(=O)c1ccc(C)cc1C`, the inhibition was -2.87%.

Turning to `Cc1ccc(NC(=O)CC2C(=O)N(Cc3ccccc3)C(=S)N2NC(=O)c2cccc(F)c2)c(C)c1` (stereo not given), the inhibition is 6.19%.

Turning to `COCCCNC(=S)NNC(=O)C(O)(c1ccccc1)c1ccccc1`, the inhibition is -8.87%.

Take `CN1CCN(S(=O)(=O)c2cccc(C(=O)O)c2)CC1`: the inhibition was -2.81%.

Take `CCOc1ccc2nc(C(=O)N3CCCC(C)C3)sc2c1` (stereo not given): the inhibition was 14.6%.

`CC(C)NC(=O)NCCCCCCS(C)=O` (stereo not given): the inhibition is -8.38%.

Turning to `CCc1nnc(NS(=O)(=O)c2ccc(NC(=S)NC(=O)/C=C/c3cccs3)cc2)s1`, the inhibition was 9.53%.

Take `Cc1[nH]c2ccccc2c1-c1ccc(Cl)nn1`: the inhibition is 2.48%.

Regarding `CC(=O)Nc1ccc(S(=O)(=O)N2CCN(c3ccc([N+](=O)[O-])c(NCCN4CCOCC4)c3)CC2)cc1`, the inhibition is -3.22%.

Take `CCOc1ccc(C(C)=O)cc1COC(=O)c1cnc(Cl)c(Cl)c1`: the inhibition is -30.6%.

Consider `N#Cc1c(-c2cccs2)nc(SCC(=O)c2ccc(Br)cc2)[nH]c1=O`, for which the inhibition is 15.8%.

On to `CC(=O)c1cccc(NC(=O)[C@@H](NC(N)=O)C(C)C)c1`, for which the inhibition is -13.9%.

Consider `O=C(CCN1C(=O)C2C3C=CC(C3)C2C1=O)Oc1ccc2ccccc2c1` (stereo not given), for which the inhibition was 0.5%.

For `CC(C)(C)C(=O)NCCCNc1ccc([N+](=O)[O-])cc1`, the inhibition is 4.36%.

As for `CC(NCc1ccccc1OC1CCCC1)c1ccccc1` (stereo not given), the inhibition is 27.7%.

On to `O=C(CO/N=C/c1ccccc1O)NNC(=O)c1ccccc1Cl`, for which the inhibition is -12.4%.

As to `O=C(NNC(=S)Nc1ccc(Br)cc1Cl)c1ccco1`, the inhibition is -12.4%.

In the case of `O=C(CSc1ncn[nH]1)Nc1nc(-c2cccc([N+](=O)[O-])c2)cs1`, the inhibition was 0.29%.

On to `CCCCCC(O)c1cccc(OCc2ccc3ccccc3n2)c1` (stereo not given), for which the inhibition was -14.6%.

On to `COCc1cc(=O)oc2cc(NS(=O)(=O)c3ccc(C)cc3)ccc12`, for which the inhibition is 13.1%.

In the case of `CC[C@H]1CN2CCc3cc(OC)c(OC)cc3[C@@H]2C[C@@H]1C[C@H]1NCCc2cc(OC)c(OC)cc21`, the inhibition was 82.3% (active).

Consider `Cc1cccc(NC(=O)c2ccc([N+](=O)[O-])o2)c1`, for which the inhibition was 47.9% (active).

Turning to `COc1ccc(/C=N/NC(=O)Nc2ccc3nsnc3c2)c(OC)c1`, the inhibition is 9.36%.

For the compound `C[C@H](NC(=O)OC(C)(C)C)c1nnc(SCC(N)=O)o1`, the inhibition was -7.8%.

For the compound `COc1ccc(NC(=S)Nc2ccccc2Cl)cn1`, the inhibition was -10.6%.

Regarding `COc1ccc(Nc2nc(-c3ccccc3)cs2)cc1`, the inhibition is -20.3%.

As for `CC1(C)CCCC2=C1CC1C(=O)N(c3ccccc3)C(=O)C1C2` (stereo not given), the inhibition is -11.5%.

For the compound `Cc1onc(NC(=O)c2ccc([N+](=O)[O-])o2)c1Br`, the inhibition was 28.1%.

As to `Cc1cc(/C=N/NC(N)=O)c(C)n1C1CCCCC1`, the inhibition is 16.8%.
